This passage reports Potency and outcome results from PubChem BioAssay (Tox21).

Test [1] is described as follows: qHTS assay for small molecules that induce genotoxicity in human embryonic kidney cells expressing luciferase-tagged ATAD5 (AID 651632). Further: nearly all actives have a fitted effect of over 15% in size. The gist of the method:
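HEK293T cells carrying a luciferase reporter tagged to ATAD5 were exposed to compound or DMSO vehicle for 16 hr at 37C, 5% CO2. Amplite was added, and after 30 min at room temperature luciferase activity was read as a marker of ATAD5 induction.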
For orientation: In qHTS, concentration-response curves come from the screen itself.

Test [2] is described as follows: qHTS assay for small molecule agonists of the p53 signaling pathway - cell viability (AID 651633; calls by dose curve; further: nearly all actives have a fitted effect of over 30% in size; further: potency means the concentration at half of the fitted maximal effect). The essentials:
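p53RE-bla cells, seeded at 4,000 per well and rested 5 h at 37 C/5% CO2, received compounds in DMSO for 16 h at 37 C. CellTiter-Glo was then added, and luminescence was read after 30 min at room temperature to gauge cytotoxicity.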

Test [3] in a line: qHTS assay for small molecule disruptors of the mitochondrial membrane potential - cell viability (AID 720634; calls by dose curve; further: nearly all actives have a fitted effect of over 20% in size; further: potency means the concentration at half of the fitted maximal effect). The gist of the method: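 HepG2 cells seeded overnight at 37 C, then exposed to compound or DMSO for 1 hr at 37 C, 5% CO2. m-MPI dye added, then CellTiter-Glo for 30 min at room temperature; viability read as ATP luminescence.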
Test [4] is described as follows: qHTS assay for small molecule disruptors of the mitochondrial membrane potential (AID 720635). Further: potency means the concentration at half of the fitted maximal effect. The essentials:
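HepG2 cells (2,000/well) attached overnight at 37C, then took compound for 1 hr at 37C, 5% CO2. Mito-MPS dye was added for 30 min; fluorescence was read at 490/535 nm (monomers) and 540/590 nm (aggregates).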

Test [5] is described as follows: qHTS assay to test for compound auto fluorescence at 590 nm (red) in HepG2 cells (AID 720674). The essentials: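 Intrinsic compound fluorescence in the red window (Ex/Em 540/590 nm) is measured in attached HepG2 cells exposed for 1 hr, DMSO vehicle as baseline, benchmarked to Rose Bengal sodium.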
Test [6] is described as follows: qHTS assay to test for compound auto fluorescence at 535 nm (green) in HepG2 cells (AID 720675).
Test [7] in a line: qHTS assay to test for compound auto fluorescence at 460 nm (blue) in HEK293 cells (AID 720678). The essentials:
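Blue read-out at excitation 405 nm and emission 460 nm follows overnight compound exposure of HEK293 cells at 37C in 5% CO2. Activity is given as auto fluorescence equivalency to triamterene.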

Test [8] is described as follows: qHTS assay to test for compound auto fluorescence at 590 nm (red) in HEK293 cells (AID 720679). The gist of the method: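 Red channel, Ex/Em 540/590nm; signal expressed as equivalency to Rose Bengal sodium. HEK293, 2,000 cells/well, 10% dialyzed FBS; 23 nL compound pinned after 4-5 hr attachment; overnight 37C/5% CO2 before reading.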
Test [9] in a line: qHTS assay to test for compound auto fluorescence at 535 nm (green) in HEK293 cells (AID 720680).
A short description of test [10]: qHTS assay to test for compound auto fluorescence at 460 nm (blue) in HEK293 cell free culture (AID 720681). The gist of the method: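 Test compounds were pinned into cell-free culture medium (DMEM with 10% FBS) and fluorescence was read directly at Ex/Em 405/460 nm. Signals were expressed as fluorescence equivalents of triamterene, with DMSO vehicle as control.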

The nature of test [11]: qHTS assay to test for compound auto fluorescence at 535 nm (green) in HEK293 cell free culture (AID 720682). The gist of the method:
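Cell-free medium (DMEM, 10% FBS) receives compound or DMSO by pintool. Plate read directly at Ex 485/Em 535 nm. Signal converted to fluorescein equivalency.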

Test [12] is described as follows: qHTS assay to test for compound auto fluorescence at 590 nm (red) in HEK293 cell free culture (AID 720683). The gist of the method: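 Tox21 10K library compounds were pinned into cell-free DMEM with 10% FBS and fluorescence was read at excitation 540 nm. Activity is expressed as Rose Bengal sodium equivalency.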
Test [13] can be described thus: qHTS assay to test for compound auto fluorescence at 590 nm (red) in HepG2 cell free culture (AID 720684). The gist of the method: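 Measured in medium alone (MEM containing 10% FBS) following pintool addition of compound; emission at 590 nm with 540 nm excitation, referenced to Rose Bengal sodium.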
Test [14] in a line: qHTS assay to test for compound auto fluorescence at 460 nm (blue) in HepG2 cell free culture (AID 720685). The essentials:
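Compound (23 nL) or DMSO pinned into cell-free MEM with 10% FBS; blue fluorescence read at 405/460 nm excitation/emission, expressed as auto-fluorescence equivalency to triamterene.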

Test [15] is described as follows: qHTS assay to test for compound auto fluorescence at 535 nm (green) in HepG2 cell free culture (AID 720686).
Test [16] in a line: qHTS assay to test for compound auto fluorescence at 460 nm (blue) in HepG2 cells (AID 720687). The essentials:
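Cells (2,000/well in MEM with 10% FBS) attached overnight at 37 C, then were exposed to compound or DMSO for 1 hr at 37 C, 5% CO2. Fluorescence read at Ex/Em 405/460 nm, expressed as triamterene-equivalent signal.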

Test [17] concerns the target Glucocorticoid receptor (Homo sapiens) (UniProt P04150). The test is described as follows: qHTS assay to identify small molecule agonists of the glucocorticoid receptor (GR) signaling pathway (AID 720691; active means well fitted activation curve with a large enough effect in the signal ratio in the repeat runs, not every such curve was filed as active; the % refers to the signal ratio). The gist of the method: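 GR-bla HeLa cells (beta-lactamase reporter under glucocorticoid response element) were plated 4 h at 37 C/5% CO2, given compounds in DMSO, and incubated 18 h at 37 C. LiveBLAzer B/G FRET substrate was added for 2 h at room temperature, then fluorescence intensity read.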

For test [18] the target is unchanged. The test is described as follows: qHTS assay to identify small molecule antagonists of the glucocorticoid receptor (GR) signaling pathway (AID 720692; active means well fitted inhibition curve with a large enough effect in the signal ratio in the repeat runs, not every such curve was filed as active; the % refers to the signal ratio; further: potency means the concentration at half of the fitted maximal effect). The gist of the method: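 GR-bla HeLa cells (beta-lactamase reporter under glucocorticoid response element) were pre-plated 4 h at 37 C, treated with compounds plus 5 nM dexamethasone (final) for 18 h, then read by LiveBLAzer B/G FRET fluorescence after 2 h.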

Test [19] can be described thus: qHTS assay for small molecules that induce genotoxicity in human embryonic kidney cells expressing luciferase-tagged ATAD5 - cell viability (AID 651634; calls by dose curve; further: nearly all actives have a fitted effect of over 25% in size; further: potency means the concentration at half of the fitted maximal effect). The gist of the method:
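HEK293T cells expressing luciferase-tagged ATAD5 were exposed to compound or DMSO for 15.5 hr at 37C, 5% CO2. Viability was then read as live-cell protease activity by CellTiter-Fluor fluorescence after 30 min at 37C.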

Unmarked numbers belong to inactive results. Results filed as inconclusive are left out. The source made the active and inactive calls. Unless noted, the call rests on the fitted dose curve; in most records, active means well fitted curve in the direction sought with a large enough effect in the repeat runs; inconclusive means weak or mixed curves; inactive means no such curve, though single readings can be large; an effect the other way counts as inactive or inconclusive.

Glucocorticoid receptor (Homo sapiens), sequence (P04150 whole entry, looked up): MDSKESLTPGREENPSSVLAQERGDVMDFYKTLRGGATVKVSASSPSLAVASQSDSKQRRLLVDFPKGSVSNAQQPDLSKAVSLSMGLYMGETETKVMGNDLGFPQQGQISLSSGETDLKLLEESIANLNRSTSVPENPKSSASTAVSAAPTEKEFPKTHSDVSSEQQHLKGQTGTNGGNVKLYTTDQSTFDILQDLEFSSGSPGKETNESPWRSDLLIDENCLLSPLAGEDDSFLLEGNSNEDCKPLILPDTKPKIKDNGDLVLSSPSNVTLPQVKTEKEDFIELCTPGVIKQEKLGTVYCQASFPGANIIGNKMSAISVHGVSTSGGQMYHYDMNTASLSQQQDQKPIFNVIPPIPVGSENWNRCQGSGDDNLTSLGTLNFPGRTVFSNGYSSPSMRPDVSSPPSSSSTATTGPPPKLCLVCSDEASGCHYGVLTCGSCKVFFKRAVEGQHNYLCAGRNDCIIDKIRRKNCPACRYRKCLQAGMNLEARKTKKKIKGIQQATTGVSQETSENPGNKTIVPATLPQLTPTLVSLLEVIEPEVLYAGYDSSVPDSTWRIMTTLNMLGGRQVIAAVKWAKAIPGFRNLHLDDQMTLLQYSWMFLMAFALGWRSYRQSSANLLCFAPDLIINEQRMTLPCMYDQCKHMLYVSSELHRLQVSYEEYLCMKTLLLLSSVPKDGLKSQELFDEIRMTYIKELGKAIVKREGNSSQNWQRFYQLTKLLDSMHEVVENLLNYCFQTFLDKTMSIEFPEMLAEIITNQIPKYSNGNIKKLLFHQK

With `Cc1cc(C)c(N)cc1C`, the Potency entry in test [1], in [2], in test [3], in test [4], in test [7] and in [10] was “inactive” in each case. In addition, the Potency result in test [14], in [16], in test [17] and in test [18] was “inactive” throughout. Further, the result in [5], in test [6], in test [8], in test [9], in test [11] and in test [12] was inactive. In addition, the compound was called inactive in test [13] and in test [15].
For `C[C@]1(Cn2ccnn2)[C@H](C(=O)O)N2C(=O)C[C@H]2S1(=O)=O`, the Potency result in test [1], in test [2], in [3], in test [7], in test [10] and in test [14] was “inactive” each time. Moreover, the Potency result in test [16] is “inactive”. Further, the compound was classed as inactive in test [5], in test [6], in test [8], in test [11], in [12] and in test [13]. For the same compound, the outcome in test [15] was inactive.
On to `COC(=O)C1=C(C)NC(C)=C(C(=O)O[C@@H]2CCCN(Cc3ccccc3)C2)[C@@H]1c1cccc([N+](=O)[O-])c1`, for which the Potency result in [1], in test [2], in test [7], in [10], in test [14] and in [16] was “inactive” in each case. Further, the Potency in test [4] is 13.3 µM (active); in [18], 10.7 µM (active). In addition, the compound was called inactive in test [5], in test [6], in test [8], in test [9], in test [11] and in test [12]. The call in test [13] and in test [15] was inactive.
With `O=[N+]([O-])c1cc(C2CCCCC2)c(O)c([N+](=O)[O-])c1`, the Potency entry in test [1], in test [7], in test [10], in [14], in test [16] and in test [17] was “inactive” throughout. Also, the Potency in test [19] is 19.3 µM (active); in test [3], 0.343 µM (active); in test [4], 0.153 µM (active). Moreover, the call in [5], in test [6], in [8], in test [9], in test [11] and in [12] was inactive. Moreover, the compound was classed as inactive in test [13] and in test [15].
On to `CN1C[C@H](C(=O)N[C@]2(C)O[C@@]3(O)[C@@H]4CCCN4C(=O)[C@H](Cc4ccccc4)N3C2=O)C[C@@H]2c3cccc4[nH]cc(c34)C[C@H]21`, for which the Potency result in [1], in [2], in test [3], in [10], in [14] and in test [16] was “inactive” each time. In addition, the Potency entry in test [17] and in test [18] was “inactive” in each case. Besides, the outcome in test [5], in test [6], in test [8], in [11], in test [12] and in test [13] was inactive. Further, the compound was called inactive in [15].
As for `C[C@@H]1CC(=O)NN=C1c1ccc(NN=C(C#N)C#N)cc1`, the Potency result in [1], in test [10], in test [14] and in test [16] was “inactive” throughout. In addition, the Potency in test [2] was 6.68 µM (active); in test [19], 23.7 µM (active); in test [4], 23.7 µM (active). Moreover, the call in [5], in [6], in test [8], in [9], in test [11] and in test [12] was inactive. Moreover, the call in test [13] and in test [15] was inactive.
Turning to `c1ccc(C[n+]2cccc3ccccc32)cc1`, the Potency entry in test [1], in test [2], in [3], in [10], in test [14] and in [16] was “inactive” in each case. For the same compound, the Potency result in test [17] and in [18] was “inactive” in each case. For the same compound, the outcome in [6], in [8], in test [9], in test [11], in test [12] and in [13] was inactive. For the same compound, the outcome in [15] was inactive.
On to `Cc1ccccc1N=C(N)Nc1ccccc1C`, for which the Potency result in test [2], in [3], in [7], in [10], in test [14] and in test [16] was “inactive” throughout. In addition, the Potency result in test [17] was “inactive”. Besides, the call in test [5], in [6], in test [8], in test [9], in test [11] and in test [12] was inactive. For the same compound, the compound was called inactive in [13] and in test [15].
Take `Brc1cc(Br)c(Oc2cc(Br)c(Br)cc2Br)cc1Br`: the Potency entry in [1], in test [3], in test [7], in [10], in test [14] and in test [16] was “inactive” each time. Also, the call in test [5], in test [6], in test [8], in test [9], in test [11] and in [12] was inactive. Moreover, the result in test [13] and in [15] was inactive.
On to `CC(=O)Oc1ccc([N+](=O)[O-])cc1CCl`, for which the Potency result in test [2], in test [3], in [7], in [10], in test [14] and in [16] was “inactive” throughout. For the same compound, the Potency in [4] was 54.5 µM (active). The call in [6], in test [8], in test [9], in test [12], in test [13] and in test [15] was inactive.
As for `CN1CC(=O)N2[C@H](c3ccc4c(c3)OCO4)c3[nH]c4ccccc4c3C[C@@H]2C1=O`, the Potency entry in test [19], in test [3], in [7], in test [10], in [14] and in [16] was “inactive” throughout. For the same compound, the Potency entry in test [17] and in test [18] was “inactive” each time. Besides, the compound was classed as inactive in test [5], in [6], in test [8], in test [9], in [11] and in test [12]. Also, the compound was called inactive in test [13] and in [15].
